# The entries come from a sample that favours the strongest signals as a whole.
# B1: HMGB1 (Rattus norvegicus), P63159 (protein)
# chain: MGKGDPKKPRGKMSSYAFFVQTCREEHKKKHPDASVNFSEFSKKCSERWKTMSAKEKGKFEDMAKADKARYEREMKTYIPPKGETKKKFKDPNAPKRPPSAFFLFCSEYRPKIKGEHPGLSIGDVAKKLGEMWNNTAADDKQPYEKKAAKLKEKYEKDIAAYRAKGKPDAAKKGVVKAEKSKKKKEEEDDEEDEEDEEEEEEEEDEDEEEDDDDE
# B2: CLECSF8 (Mus musculus), Q9Z2H6 (protein)
# chain: HYFLRWTRGSVVKLSDYHTRVTCIREEPQPGATGGTWTCCPVSWRAFQSNCYFPLNDNQTWHESERNCSGMSSHLVTINTEAEQNFVTQLLDKRFSYFLGLADENVEGQWQWVDKTPFNPHTVFWEKGESNDFMEEDCVVLVHVHEKWVWNDFPCHFEVRRICKLPGITFNWKPSK
# Key:
# Test in all cases: glycan array binding signal (z-score within array); higher = stronger binding
# Conditions in all cases: glycan notation: IUPAC condensed, linker removed
# [1] = biological target: Fuc(a1-2)[Gal(a1-3)]Gal(b1-4)Glc
# Summary of the method: (§1)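 The Consortium for Functional Glycomics database supplied 3228 glycan arrays, of which those lacking an available protein sequence were dropped. The binding signal, a within-array Z-score, was averaged across arrays of the same protein sequence and across linkers. Negative scores can be read as non-binding.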
# [2] = biological target: Fuc(a1-2)[GalNAc(a1-3)]Gal(b1-4)[Fuc(a1-3)]GlcNAc
# Summary of the method: as §1
# Fuc(a1-3)GlcNAc = biological target: Fuc(a1-3)GlcNAc
# Summary of the method: as §1
# [3] = biological target: Gal(b1-3)GalNAc(b1-3)Gal(a1-4)Gal(b1-4)Glc
# Summary of the method: as §1
# [4] = biological target: Gal(b1-3)[GlcNAc(b1-6)]GalNAc
# Summary of the method: as §1
# [5] = biological target: Gal(b1-3)[Neu5Ac(a2-6)]GalNAc
# Summary of the method: as §1
# [6] = biological target: Gal(b1-4)GalNAc(b1-3)[Fuc(a1-2)]Gal(b1-4)GlcNAc
# Summary of the method: as §1
# [7] = biological target: GalNAc(b1-3)Gal(a1-4)Gal(b1-4)GlcNAc
# Summary of the method: as §1
# [8] = biological target: GlcNAc(b1-6)Gal(b1-4)GlcNAc
# Summary of the method: as §1
# [9] = biological target: Man(a1-2)Man(a1-2)Man(a1-3)Man
# Summary of the method: as §1
# [10] = biological target: Neu5Ac(a2-3)Gal(b1-3)GalNAc(b1-3)Gal(a1-4)Gal(b1-4)Glc
# Summary of the method: as §1
# [11] = biological target: Neu5Ac(a2-3)Gal(b1-3)[Fuc(a1-4)]GlcNAc
# Summary of the method: as §1
# [12] = biological target: Neu5Ac(a2-3)Gal(b1-4)GlcNAc(b1-3)Gal(b1-4)GlcNAc(b1-3)Gal(b1-4)GlcNAc
# Summary of the method: as §1
# [13] = biological target: Neu5Ac(a2-3)Gal(b1-4)GlcNAc(b1-3)Gal(b1-4)[Fuc(a1-3)]GlcNAc
# Summary of the method: as §1
# [14] = biological target: Neu5Ac(a2-3)[Neu5Ac(a2-6)]GalNAc
# Summary of the method: as §1
# [15] = biological target: Neu5Ac(a2-6)GalNAc(b1-4)GlcNAc
# Summary of the method: as §1
# [16] = biological target: Neu5Gc(a2-3)Gal(b1-3)[Fuc(a1-4)]GlcNAc
# Summary of the method: as §1
# [17] = biological target: Neu5Gc(a2-3)Gal(b1-4)GlcNAc
# Summary of the method: as §1
# [18] = biological target: Fuc(a1-2)[Gal(a1-3)]Gal(b1-4)GlcNAc(b1-3)Gal(b1-4)Glc
# Summary of the method: as §1
# [19] = biological target: Fuc(a1-3)[Gal(b1-4)]GlcNAc(b1-3)Gal(b1-4)Glc
# Summary of the method: as §1
# Gal(b1-4)Glc = biological target: Gal(b1-4)Glc
# Summary of the method: as §1
# [20] = biological target: Gal(b1-4)GlcNAc(b1-2)Man(a1-3)[Gal(b1-4)GlcNAc(b1-2)Man(a1-6)]Man(b1-4)GlcNAc(b1-4)[Fuc(a1-6)]GlcNAc
# Summary of the method: as §1
# [21] = biological target: Gal(b1-4)GlcNAc(b1-2)Man(a1-3)[Gal(b1-4)GlcNAc(b1-2)Man(a1-6)][GlcNAc(b1-4)]Man(b1-4)GlcNAc(b1-4)[Fuc(a1-6)]GlcNAc
# Summary of the method: as §1
# Glc(a1-4)Glc = biological target: Glc(a1-4)Glc
# Summary of the method: as §1
# [22] = biological target: Glc(a1-6)Glc(a1-4)Glc(a1-4)Glc
# Summary of the method: as §1
# [23] = biological target: Glc(a1-6)Glc(a1-6)Glc(a1-6)Glc(a1-6)Glc(a1-6)Glc(a1-6)Glc(a1-6)Glc
# Summary of the method: as §1
# [24] = biological target: GlcA(b1-3)Gal(b1-4)GlcNAc(b1-3)Gal(b1-4)Glc
# Summary of the method: as §1
# [25] = biological target: GlcNAc(a1-4)Gal(b1-3)[Fuc(a1-2)]Gal
# Summary of the method: as §1
# [26] = biological target: GlcNAc(b1-2)[GlcNAc(b1-4)]Man(a1-3)[GlcNAc(b1-2)[GlcNAc(b1-4)][GlcNAc(b1-6)]Man(a1-6)][GlcNAc(b1-4)]Man(b1-4)GlcNAc(b1-4)GlcNAc
# Summary of the method: as §1
# [27] = biological target: GlcNAc(b1-4)GlcNAc(b1-4)GlcNAc
# Summary of the method: as §1
# [28] = biological target: HexA(a1-3)GalNAc4S(b1-4)IdoA(a1-3)GalNAc4S(b1-4)IdoA(a1-3)GalNAc4S(b1-4)IdoA(a1-3)GalNAc4S(b1-4)IdoA(a1-3)GalNAc4S(b1-4)IdoA(a1-3)GalNAc4S(b1-4)IdoA(a1-3)GalNAc4S
# Summary of the method: as §1
# [29] = biological target: Man(a1-2)Man(a1-3)[Man(a1-2)Man(a1-6)[Man(a1-3)]Man(a1-6)]Man(b1-4)GlcNAc(b1-4)GlcNAc
# Summary of the method: as §1
# [30] = biological target: Man(a1-2)Man(a1-3)[Man(a1-3)[Man(a1-6)]Man(a1-6)]Man(b1-4)GlcNAc(b1-4)GlcNAc
# Summary of the method: as §1
# [31] = biological target: Man(a1-3)[Man(a1-6)]Man(a1-6)[Man(a1-3)]Man
# Summary of the method: as §1
# [32] = biological target: Neu4Ac5Ac(a2-3)Gal(b1-4)Glc
# Summary of the method: as §1
# [33] = biological target: Neu5Ac(a2-3)Gal(b1-4)[Fuc(a1-3)]GlcNAc6S(b1-3)Gal(b1-4)Glc
# Summary of the method: as §1
# [34] = biological target: Neu5Ac(a2-6)Gal(b1-3)GlcNAc(b1-3)[Fuc(a1-3)[Gal(b1-4)]GlcNAc(b1-6)]Gal(b1-4)Glc
# Summary of the method: as §1
# Neu5Ac(a2-6)Gal(b1-4)Glc = biological target: Neu5Ac(a2-6)Gal(b1-4)Glc
# Summary of the method: as §1
# [35] = biological target: Neu5Ac(a2-8)Neu5Ac(a2-3)Gal(b1-3)GalNAc(b1-4)[Neu5Ac(a2-3)]Gal(b1-4)Glc
# Summary of the method: as §1
# [36] = biological target: Neu5Ac(a2-8)Neu5Ac(a2-8)Neu5Ac(a2-8)Neu5Ac(a2-8)Neu5Ac
# Summary of the method: as §1
# [37] = biological target: Xyl(a1-6)Glc(b1-4)[Xyl(a1-6)]Glc(b1-4)[Xyl(a1-6)]Glc(b1-4)Glc
# Summary of the method: as §1
binder,measurement,setting,value
B1,glycan array binding signal (z-score),[1],0.151
same,glycan array binding signal (z-score),[2],-0.019
same,glycan array binding signal (z-score),Fuc(a1-3)GlcNAc,9.99
same,glycan array binding signal (z-score),[3],-0.447
same,glycan array binding signal (z-score),[4],-0.335
same,glycan array binding signal (z-score),[5],-0.379
same,glycan array binding signal (z-score),[6],-0.322
same,glycan array binding signal (z-score),[7],2.44
same,glycan array binding signal (z-score),[8],2.57
same,glycan array binding signal (z-score),[9],-0.58
same,glycan array binding signal (z-score),[10],-0.21
same,glycan array binding signal (z-score),[11],-0.164
same,glycan array binding signal (z-score),[12],-0.169
same,glycan array binding signal (z-score),[13],2.06
same,glycan array binding signal (z-score),[14],-0.263
same,glycan array binding signal (z-score),[15],2.1
same,glycan array binding signal (z-score),[16],2.69
same,glycan array binding signal (z-score),[17],0.031
B2,glycan array binding signal (z-score),[18],-0.424
same,glycan array binding signal (z-score),[19],-0.424
same,glycan array binding signal (z-score),Gal(b1-4)Glc,-0.424
same,glycan array binding signal (z-score),[20],-0.424
same,glycan array binding signal (z-score),[21],-0.424
same,glycan array binding signal (z-score),Glc(a1-4)Glc,0.06
same,glycan array binding signal (z-score),[22],3.29
same,glycan array binding signal (z-score),[23],1.5
same,glycan array binding signal (z-score),[24],3.5
same,glycan array binding signal (z-score),[25],-0.424
same,glycan array binding signal (z-score),[26],-0.424
same,glycan array binding signal (z-score),[27],1.74
same,glycan array binding signal (z-score),[28],0.136
same,glycan array binding signal (z-score),[29],-0.424
same,glycan array binding signal (z-score),[30],-0.424
same,glycan array binding signal (z-score),[31],4.16
same,glycan array binding signal (z-score),[32],0.312
same,glycan array binding signal (z-score),[33],-0.424
same,glycan array binding signal (z-score),[34],-0.424
same,glycan array binding signal (z-score),Neu5Ac(a2-6)Gal(b1-4)Glc,-0.424
same,glycan array binding signal (z-score),[35],9.51
same,glycan array binding signal (z-score),[36],1.77
same,glycan array binding signal (z-score),[37],3.32

# Reference: the supplement of paper PMC8728848
